Source: PubChem BioAssay AID1159580 (chemical genetic matrix, 2015)
In all, about 5,500 compounds went through this assay and about 2,000 (36%) were called active. Roughly 18% stayed inconclusive and do not appear here. No stated cut-off is given here; in the data, active means normalized growth mostly below about 0.91 (no sharp cut-off); inconclusive means no clear call, values can overlap the other calls; inactive means mostly above about 0.92. The list shows a part of the results.

Test: chemical genetic growth profiling, strain panel (AID 1159580);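 further: tested at 20 µM; growth read once vehicle control cultures reached saturation at 30 °C; 1 = growth at the plate median or of vehicle wells; lower values mean less growth of the strain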
Settings: growth OD

Measured: normalized growth

C[C@@H]1O[C@@H](O[C@H]2C[C@@H](O)[C@]3(CO)C4C(CC[C@]3(O)C2)[C@@]2(O)CC[C@H](C3=CC(=O)OC3)[C@@]2(C)C[C@H]4O)[C@H](O)[C@H](O)[C@H]1O (some centres not stated)
inactive: S. cerevisiae deletion strains, locus YKL009W, strain mrt4, hits give low values 0.991 | S. cerevisiae deletion strains, locus YKL068W, hits give low values 0.998 | S. cerevisiae deletion strains, locus YKL085W, strain MDH1 (second series), hits give low values 0.993 | S. cerevisiae deletion strains, locus YKL085W, strain MDH1, hits give low values 0.993 | S. cerevisiae deletion strains, locus YKL160W, strain elf1, hits give low values 0.993 | S. cerevisiae deletion strains, locus YKR001C, strain vps1, hits give low values 1.01 | S. cerevisiae deletion strains, locus YKR026C, strain gcn3, hits give low values 1.02 | S. cerevisiae deletion strains, locus YKR091W, strain srl3, hits give low values 1.01 | S. cerevisiae deletion strains, locus YLL001W, strain dnm1, hits give low values 1.03 | S. cerevisiae deletion strains, locus YLL026W, hits give low values 1.03 | S. cerevisiae deletion strains, locus YLL041C, strain sdh2, hits give low values 1.01 | S. cerevisiae deletion strains, locus YLR027C, strain aat2, hits give low values 1.01 | S. cerevisiae deletion strains, locus YLR039C, strain RIC1, hits give low values 1.09 | S. cerevisiae deletion strains, locus YLR058C, strain SHM2, hits give low values 1.02 | S. cerevisiae deletion strains, locus YLR102C, strain apc9, hits give low values 0.997 | S. cerevisiae deletion strains, locus YLR113W, strain HOG1, hits give low values 1.01 | S. cerevisiae deletion strains, locus YLR221C, strain rsa3, hits give low values 1.02 | S. cerevisiae deletion strains, locus YLR258W, strain gsy2, hits give low values 1.02 | S. cerevisiae deletion strains, locus YLR262C, strain YPT6 (second series), hits give low values 1.02 | S. cerevisiae deletion strains, locus YLR262C, strain YPT6, hits give low values 1.09 | S. cerevisiae deletion strains, locus YLR268W, strain sec22, hits give low values 0.98 | S. cerevisiae deletion strains, locus YLR320W, strain mms22, hits give low values 1.03 | S. cerevisiae deletion strains, locus YLR330W, strain CHS5, hits give low values 1.01 | S. cerevisiae deletion strains, locus YLR342W, strain FKS1 (second series), hits give low values 1.04 | S. cerevisiae deletion strains, locus YLR342W, strain FKS1, hits give low values 1.02 | S. cerevisiae deletion strains, locus YLR357W, strain rsc2, hits give low values 1.01 | S. cerevisiae deletion strains, locus YLR370C, strain arc18, hits give low values 1.05 | S. cerevisiae deletion strains, locus YLR371W, strain rom2, hits give low values 0.989 | S. cerevisiae deletion strains, locus YLR384C, strain iki3, hits give low values 1.02 | S. cerevisiae deletion strains, locus YLR418C, strain cdc73, hits give low values 0.971 | S. cerevisiae deletion strains, locus YML016C, strain PPZ1, hits give low values 1.02 | S. cerevisiae deletion strains, locus YML032C, strain rad52, hits give low values 0.997 | S. cerevisiae deletion strains, locus YML120C, strain ndi1, hits give low values 1.04 | S. cerevisiae deletion strains, locus YML124C, strain tub3, hits give low values 0.987 | S. cerevisiae deletion strains, locus YMR058W, strain fet3, hits give low values 1.02 | S. cerevisiae deletion strains, locus YMR078C, strain ctf18, hits give low values 0.981 | S. cerevisiae deletion strains, locus YMR125W, strain sto1, hits give low values 1.02 | S. cerevisiae deletion strains, locus YMR129W, hits give low values 1.02 | S. cerevisiae deletion strains, locus YMR205C, strain PFK2, hits give low values 0.995 | S. cerevisiae deletion strains, locus YMR223W, strain ubp8, hits give low values 0.998 | S. cerevisiae deletion strains, locus YMR231W, strain pep5, hits give low values 1.02 | S. cerevisiae deletion strains, locus YMR263W, strain SAP30, hits give low values 1.01 | S. cerevisiae deletion strains, locus YMR307W, strain GAS1, hits give low values 1.17 | S. cerevisiae deletion strains, locus YNL067W, strain RPL9B, hits give low values 1.01 | S. cerevisiae deletion strains, locus YNL071W, strain lat1, hits give low values 1.03 | S. cerevisiae deletion strains, locus YNL183C, strain NPR1, hits give low values 0.963 | S. cerevisiae deletion strains, locus YNL209W, strain ssb2, hits give low values 1.02 | S. cerevisiae deletion strains, locus YNL233W, strain BNI4, hits give low values 1.03 | S. cerevisiae deletion strains, locus YNL248C, strain rpa49, hits give low values 0.985 | S. cerevisiae deletion strains, locus YNL250W, strain rad50, hits give low values 1.02 | S. cerevisiae deletion strains, locus YNL271C, strain bni1, hits give low values 0.985 | S. cerevisiae deletion strains, locus YNL298W, strain CLA4, hits give low values 0.996 | S. cerevisiae deletion strains, locus YNL307C, strain MCK1, hits give low values 0.999 | S. cerevisiae deletion strains, locus YNL322C, strain KRE1 (second series), hits give low values 1.01 | S. cerevisiae deletion strains, locus YNL322C, strain KRE1, hits give low values 1.02 | S. cerevisiae deletion strains, locus YNR049C, strain mso1, hits give low values 1.03 | S. cerevisiae deletion strains, locus YNR052C, strain pop2, hits give low values 0.981 | S. cerevisiae deletion strains, locus YOL006C, strain TOP1, hits give low values 1.03 | S. cerevisiae deletion strains, locus YOL012C, strain htz1 0.899 | S. cerevisiae deletion strains, locus YOL147C, strain pex11, hits give low values 0.997 | S. cerevisiae deletion strains, locus YOR001W, strain rrp6, hits give low values 1.05 | S. cerevisiae deletion strains, locus YOR061W, strain CKA2, hits give low values 1.02 | S. cerevisiae deletion strains, locus YOR069W, strain VPS5, hits give low values 1.02 | S. cerevisiae deletion strains, locus YOR070C, strain gyp1, hits give low values 1.03 | S. cerevisiae deletion strains, locus YOR080W, strain dia2, hits give low values 1.03 | S. cerevisiae deletion strains, locus YOR083W, strain WHI5, hits give low values 0.985 | S. cerevisiae deletion strains, locus YOR106W, strain vam3, hits give low values 1.01 | S. cerevisiae deletion strains, locus YOR136W, strain idh2, hits give low values 0.987 | S. cerevisiae deletion strains, locus YOR144C, strain elg1, hits give low values 0.983 | S. cerevisiae deletion strains, locus YOR184W, strain ser1, hits give low values 1.01 | S. cerevisiae deletion strains, locus YOR231W, strain MKK1, hits give low values 1.02 | S. cerevisiae deletion strains, locus YOR265W, strain rbl2, hits give low values 1.01 | S. cerevisiae deletion strains, locus YOR270C, strain vph1, hits give low values 1.05 | S. cerevisiae deletion strains, locus YOR290C, strain snf2, hits give low values 1.04 | S. cerevisiae deletion strains, locus YOR316C, strain cot1, hits give low values 0.989 | S. cerevisiae deletion strains, locus YPL051W, strain arl3, hits give low values 1.01 | S. cerevisiae deletion strains, locus YPL078C, strain atp4, hits give low values 1.02 | S. cerevisiae deletion strains, locus YPL106C, strain sse1, hits give low values 1.03 | S. cerevisiae deletion strains, locus YPL240C, strain hsp82, hits give low values 1.03 | S. cerevisiae deletion strains, locus YPL241C, strain CIN2, hits give low values 1.01 | S. cerevisiae deletion strains, locus YPL256C, strain CLN2, hits give low values 1.03 | S. cerevisiae deletion strains, locus YPR119W, strain clb2, hits give low values 0.986 | S. cerevisiae deletion strains, locus YPR141C, strain kar3, hits give low values 0.989 | S. cerevisiae deletion strains, locus YPR163C, strain tif3, hits give low values 0.988 | S. cerevisiae deletion strains, locus YPR167C, strain met16, hits give low values 0.99 | S. cerevisiae deletion strains, strain wtn01, hits give low values 0.976 | S. cerevisiae strains, strain wild type, hits give low values 1.02
